Source: PubChem (Broad Institute)
Compounds with a hit are over-represented: about 2.7% of the library has one in this group of screens.
EWS-Fli inh: inhibitors of EWS/Fli oncoprotein transcriptional activity. A673 NR0B1-luciferase reporter, viability-normalised. inhibition, % at 12.6 µM. 350,000 compounds, 0.67% hits. AID 651661;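 active = mean inhibition of at least 50% after viability correction, with every replicate also passing that limit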;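 note: firefly luciferase signal divided by Alamar Blue viability fluorescence both relative to DMSO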
PAX8 reporter: inhibitors of PAX8 transcriptional activity in RMG-I cells. RMG-I TPO-luciferase reporter, SteadyGlo, 24 h. inhibition, % at 12.6 µM. 360,000 compounds, 1.2% hits. AID 652154;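 active = mean replicate inhibition at least 60% with every replicate also reaching 60%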;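 note: luciferase light reporting Pax8 driven TPO promoter activity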
F508del corr: correctors of CFTR F508del function in bronchial epithelial cells; CFBE cells, YFP halide quenching; stimulated with forskolin plus potentiator P3; % fluorescence drop versus neutral controls; activity (quench increase), % at 7.58 µM; 350,000 compounds, 0.36% hits;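 active = mean added fluorescence quench of at least 8% versus neutral control, with both replicates also reaching 8%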;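 note: cells transiently co-express mutant CFTR-F508del with the halide-sensitive YFP; corrector assay measuring rescue of mutant channel to the surface after 24 h compound exposure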
INS-1E GSIS act: primary screen for activators of insulin secretion dependent on glucose, INS-1E cells, GLuc reporter luminescence; 370,000 compounds, 0.61% hits; AID 743287; INS-1E GLuc reporter insulin secretion, 2-3 h; activation, % at 16.6 µM;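 active = lowest replicate activation of at least 40%, so every replicate reaches that level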
HIV Env fusion: HIV envelope-mediated fusion inhibition; AID 651610; 360,000 compounds, 1.1% hits; inhibition, % at 12.3 µM; HeLa-JRFL Env/CEM21 cell fusion, luciferase;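 active = mean replicate inhibition score of at least 50 and every replicate individually at or above 50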
PGC1a acetyl inh: lowers PGC1a acetylation signal in U2OS cells; AlphaScreen anti-acetyl-lysine; with virally co-expressed GCN5 acetyltransferase; inhibition, % at 15.6 µM; 350,000 compounds, 0.17% hits; AID 651687;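 active = every replicate shows inhibition of at least 40%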
A number is an active result; – = inactive; ? = inconclusive; · = no result given; ! = not active in a repeat; [ ] = dose if it differs, or a comment.

SMILES	EWS-Fli inh	PAX8 reporter	F508del corr	INS-1E GSIS act	HIV Env fusion	PGC1a acetyl inh
Cc1noc(C)c1S(=O)(=O)Nc1ccc2c(c1)C(=O)N([C@@H](C)CO)C[C@H](C)[C@H](CN(C)C(=O)Nc1ccc(F)cc1)OCCCC[C@H](C)O2	–	–	–	–	–	–
CCOc1ncccc1C(=O)Nc1ccc(S(=O)(=O)NC2=NCCCCC2)cc1	–	–	–	–	–	–
CC(=O)Nc1ccc(Nc2nc(-c3c(C)nc4ccccn34)cs2)cc1	57	–	–	49	–	–
O=C(CN(Cc1ccccc1F)S(=O)(=O)c1ccc(Cl)cc1)NCCC1=CCCCC1	·	–	·	·	69	–
COc1ccc(C2=NS(=O)(=O)N(C)C(C(=O)N3CCCCC3C)=C2)cc1 (stereo unspecified)	–	–	–	–	60	·
C[C@H]1CN([C@@H](C)CO)C(=O)c2cccc(N(C)C)c2O[C@@H]1CN(C)Cc1ccc(C(=O)Nc2ccccc2N)cc1	–	–	–	–	–	–
O=C(O)CSc1ncnc2sc3c(c12)CCC3	·	·	·	·	–	–
O=C(C[C@@H]1C[C@@H]2c3cc(NS(=O)(=O)c4ccccc4)ccc3O[C@@H]2[C@H](CO)O1)NC1CCCC1	–	·	–	–	·	–
CC(C)NC(=O)Nc1ccc2c(c1)C(=O)N([C@H](C)CO)C[C@@H](C)[C@@H](CN(C)C(=O)Nc1ccccc1)OCCCC[C@@H](C)O2	·	–	–	–	?	–
CCCN(C)C[C@@H]1Oc2cc(-c3cccc(C#N)c3)ccc2S(=O)(=O)N([C@H](C)CO)C[C@@H]1C	–	·	–	–	–	–
Cc1ccc(S(=O)(=O)N[C@H]2CC[C@H](CC(=O)NCc3ccc(Cl)c(Cl)c3)O[C@H]2CO)cc1	–	–	–	–	–	–
CCOc1cccc(-c2nnc3sc(C4CCCCC4)nn23)c1	·	·	·	·	95.6	–
Cc1ccc(-c2ccc3c(c2)O[C@@H](CN(C)C(=O)CN(C)C)[C@H](C)CN([C@@H](C)CO)S3(=O)=O)cc1	–	·	–	–	–	–
C[C@H](CO)N1C[C@H](C)[C@H](CN(C)S(=O)(=O)c2ccc(F)cc2)OCc2ccccc2-c2c(n(C)c3ccccc23)C1=O	–	·	–	–	·	–
Cc1cccc(C(=O)N2CCC(=O)N(C(COCc3cccc(C(F)(F)F)c3)Cc3ccccc3)CC2)c1 (stereo unspecified)	–	–	–	–	–	–
Oc1c(CN2CCOCC2)cc(COCc2ccccc2)c2cccnc12	·	66	·	–	–	–
O=C(Nc1cccc(Cl)c1)Nc1nc(-c2ccc(Cl)cc2)cs1	·	·	·	128	·	–
C[C@H](CO)N1C[C@H](C)[C@@H](CN(C)S(=O)(=O)c2ccccc2)OCCCC[C@H](C)Oc2ccc(NS(=O)(=O)c3ccc(Cl)cc3)cc2C1=O	–	85.7	–	–	–	–
C[C@H]1CN([C@@H](C)CO)C(=O)c2cc(NS(=O)(=O)c3ccc(Cl)cc3)ccc2O[C@@H]1CN(C)Cc1ccc(C(=O)Nc2ccccc2N)cc1	–	·	–	–	·	–
COc1ccc(NC(=O)N2CC(=O)N3[C@@H](CO)[C@@H](c4ccc(/C=C/c5ccccc5)cc4)[C@@H]3C2)cc1	–	89	–	·	·	–
COc1ccc(OCc2nc(N)nc(Nc3ccccc3OC)n2)cc1	·	–	·	·	–	–
CC(C)C#Cc1ccc2c(c1)O[C@@H](CN(C)Cc1ccccc1)[C@@H](C)CN([C@@H](C)CO)S2(=O)=O	–	·	–	–	–	98.6
O=C(c1ccc(Cl)c(Cl)c1)N1CCC(=O)N(C(COCc2ccccc2)Cc2ccccc2)CC1 (stereo unspecified)	–	–	–	–	86	–
Cc1ccc(S(=O)(=O)n2c(N)nc3ccccc32)cc1	–	–	–	·	–	–
COc1cc2c(cc1OC)C(c1cc(Br)ccc1F)N(C(=O)CCl)CC2 (stereo unspecified)	58	–	–	–	–	·
SMILES	EWS-Fli inh	PAX8 reporter	F508del corr	INS-1E GSIS act	HIV Env fusion	PGC1a acetyl inh
C[C@@H]1CN([C@H](C)CO)C(=O)CCCn2nncc2CO[C@H]1CN(C)S(=O)(=O)c1cn(C)cn1	–	–	–	–	–	105
O=S(=O)(c1ccccc1)N1C[C@H]2[C@@H](c3ccccc31)[C@@H](CO)N2Cc1ccccc1	–	–	–	–	·	–
C[C@@H]1CN([C@@H](C)CO)C(=O)Cc2cc(NC(=O)CCCCCC(=O)Nc3ccccc3N)ccc2O[C@@H]1CN(C)Cc1ccc(Cl)c(Cl)c1	–	70.5	–	–	–	–
COCc1cn(CC[C@H]2CC[C@H](NC(=O)Nc3ccc(C(F)(F)F)cc3)[C@@H](CO)O2)nn1	·	·	–	–	·	–
CCOC(=O)C1=C[C@@H](C(C)(C)C)N(S(=O)(=O)c2ccc([N+](=O)[O-])cc2)[C@H]1c1cccc(Cl)c1	–	–	–	–	71	·
C[C@H](O)C#Cc1cnc2c(c1)C(=O)N([C@@H](C)CO)C[C@@H](C)[C@H](CN(C)CC1CCCCC1)O2	–	–	–	–	·	–
CCOC(=O)C1=CC[C@@H](c2cccc(Br)c2)N(S(=O)(=O)c2ccc(F)cc2)[C@H]1c1cccc(Cl)c1	–	–	–	–	60	·
C[C@@H]1CN([C@H](C)CO)C(=O)c2cccc(NC(=O)Nc3ccccc3)c2O[C@@H]1CN(C)Cc1ccc(-c2ccccc2)cc1	–	–	–	–	–	–
C[C@@H]1CN([C@H](C)CO)S(=O)(=O)c2ccc(C#CC3CCCC3)cc2O[C@H]1CN(C)C(=O)Cc1ccccc1	–	66.8!	–	–	–	–
CCCOc1ccc(C(=O)NNC(=S)NC(=O)CC)cc1	·	·	·	·	60.0	–
O=C(Cc1ccccn1)NCC[C@@H]1CC[C@H](NC(=O)Nc2ccc(C(F)(F)F)cc2)[C@H](CO)O1	–	–	12.0	–	–	77.9
Cc1noc(C)c1COC(=O)[C@@H](NC(=O)c1ccccc1)C(C)C	–	69	–	–	–	·
Cc1noc(C)c1CSc1nc2ccccc2c(=O)n1-c1ccc(Cl)cc1	·	·	·	–	62	–
C[C@@H]1CN([C@H](C)CO)S(=O)(=O)c2ccc(/C=C/c3ccccc3)cc2O[C@H]1CN(C)C(=O)NC1CCCC1	–	–	–	–	–	–
Cc1nc2c(-c3ccc(F)cc3)c(C)nn2c(C)c1CCC(=O)N1CCN(c2ccc(F)cc2)CC1	–	–	–	–	56	–
O=C(NC1=NCCS1)C1COc2ccccc2O1 (stereo unspecified)	·	·	·	·	98	–
C[C@H]1CN([C@@H](C)CO)C(=O)Cc2cc(NC(=O)Cc3ccccc3)ccc2O[C@@H]1CN(C)S(=O)(=O)c1ccccc1	–	–	–	–	–	–
CCN(CC)c1cc(C)c2cc(NC(=O)c3cccs3)ccc2n1	–	–	–	–	–	–
COc1ccccc1N1CCN(/N=C/C=C\c2ccco2)CC1	·	·	·	·	·	–
C[C@@H]1CCCCO[C@H](CN(C)C)[C@H](C)CN([C@@H](C)CO)C(=O)c2cc(NS(=O)(=O)c3ccc(Cl)cc3)ccc2O1	–	97	–	–	–	–
COc1ccccc1NC(=O)C(=O)NCC(c1ccco1)N1CCc2ccccc21 (stereo unspecified)	–	–	9.8	–	–	·
